Reference: the supplement of paper PMC4466140

B1: unnamed (peptide)
chain: PSRRAPLQLPQLVNK
B2: unnamed (peptide)
chain: NIKVLLNPKLGKPVK
B3: unnamed (peptide)
chain: KRRTSLFPWLHKPGI
B4: unnamed (peptide)
chain: IPSRPAPKPPSSASA

biological target: SpBzz1-D2; assay: SPOT peptide array binding signal intensity (averaged, normalized) (arbitrary units (background-subtracted, floor 0; scale differs between SH3 domains)); higher = stronger binding of the SH3 domain to the peptide
Outline: (§1)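 To measure binding, SH3 domains from four yeast species were fused to GST, expressed in E. coli BL21(DE3) and purified on glutathione Sepharose. Each domain was incubated at 10 μg/ml overnight at 4°C on cellulose membranes with synthetic 15-mer peptides whose cysteines were replaced by serines. Anti-GST antibody, an HRP anti-mouse secondary and luminol were used for detection, and images were quantified with Genespotter. Reported binding signal is normalized, background-subtracted spot intensity averaged over replicates, in arbitrary units that differ between domains.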

Binder	SPOT peptide array binding signal intensity
B1	≤ 0
B2	≤ 0
B4	71.5

biological target: SpCyk3; assay: as above
Outline: as §1

Binder	SPOT peptide array binding signal intensity
B1	≤ 0
B2	≤ 0
B4	2

biological target: SpHof1; assay: as above
Outline: as §1

Binder	SPOT peptide array binding signal intensity
B1	7.75
B2	75.5
B4	≤ 0

biological target: SpHof1-2; assay: as above
Outline: as §1

Binder	SPOT peptide array binding signal intensity
B1	1.25
B2	13
B4	≤ 0

biological target: SpHof1-3; assay: as above
Outline: as §1

Binder	SPOT peptide array binding signal intensity
B1	89.8
B2	640
B4	≤ 0

biological target: SpHse1; assay: as above
Outline: as §1

Binder	SPOT peptide array binding signal intensity
B1	≤ 0
B2	558
B4	52

biological target: SpLsb1; assay: as above
Outline: as §1

Binder	SPOT peptide array binding signal intensity
B1	45.2
B2	1.75
B4	13.5

biological target: SpLsb4; assay: as above
Outline: as §1

Binder	SPOT peptide array binding signal intensity
B1	2
B2	26
B4	136

biological target: SpMyo1; assay: as above
Outline: as §1

Binder	SPOT peptide array binding signal intensity
B1	0.5
B2	≤ 0
B4	3740

biological target: SpNbp2; assay: as above
Outline: as §1

Binder	SPOT peptide array binding signal intensity
B1	3
B2	95.5
B4	65

biological target: SpPex13; assay: as above
Outline: as §1

Binder	SPOT peptide array binding signal intensity
B1	≤ 0
B2	13
B4	93.5

biological target: SpRvs167; assay: as above
Outline: as §1

Binder	SPOT peptide array binding signal intensity
B1	1.67
B2	18.2
B4	202

biological target: SpSla1-D1-D2; assay: as above
Outline: as §1

Binder	SPOT peptide array binding signal intensity
B1	≤ 0
B2	≤ 0
B4	≤ 0

biological target: SpSla1-D3; assay: as above
Outline: as §1

Binder	SPOT peptide array binding signal intensity
B1	≤ 0
B2	4
B4	3

biological target: AgAbp1; assay: as above
Outline: as §1

Binder	SPOT peptide array binding signal intensity
B2	15
B3	14
B4	14

biological target: AgBbc1; assay: as above
Outline: as §1

Binder	SPOT peptide array binding signal intensity
B2	10.2
B3	19.2
B4	289

biological target: AgBem1-D1; assay: as above
Outline: as §1

Binder	SPOT peptide array binding signal intensity
B2	4
B3	13
B4	35

biological target: AgBzz1-D1; assay: as above
Outline: as §1

Binder	SPOT peptide array binding signal intensity
B2	13
B3	15
B4	18

biological target: AgBzz1-D2; assay: as above
Outline: as §1

Binder	SPOT peptide array binding signal intensity
B2	73.5
B3	17
B4	19

biological target: AgCyk3; assay: as above
Outline: as §1

Binder	SPOT peptide array binding signal intensity
B2	≤ 0
B3	4
B4	1

biological target: AgFus1; assay: as above
Outline: as §1

Binder	SPOT peptide array binding signal intensity
B2	316
B3	202
B4	≤ 0

biological target: AgHof1; assay: as above
Outline: as §1

Binder	SPOT peptide array binding signal intensity
B2	17
B3	14
B4	≤ 0

biological target: AgHse1; assay: as above
Outline: as §1

Binder	SPOT peptide array binding signal intensity
B2	760
B3	1230
B4	50.5

biological target: AgLsb1; assay: as above
Outline: as §1

Binder	SPOT peptide array binding signal intensity
B2	≤ 0
B3	1
B4	475

biological target: AgLsb4; assay: as above
Outline: as §1

Binder	SPOT peptide array binding signal intensity
B2	61
B3	53
B4	12

biological target: AgMyo5; assay: as above
Outline: as §1

Binder	SPOT peptide array binding signal intensity
B2	2.5
B3	≤ 0
B4	1790

biological target: AgNbp2; assay: as above
Outline: as §1

Binder	SPOT peptide array binding signal intensity
B2	31.5
B3	196
B4	8100

biological target: AgRvs167; assay: as above
Outline: as §1

Binder	SPOT peptide array binding signal intensity
B2	4
B3	2.33
B4	1.67

biological target: AgSho1; assay: as above
Outline: as §1

Binder	SPOT peptide array binding signal intensity
B2	108
B3	23
B4	≤ 0

biological target: AgSla1-D1-D2; assay: as above
Outline: as §1

Binder	SPOT peptide array binding signal intensity
B2	39.5
B3	297
B4	16

biological target: AgSla1-D3; assay: as above
Outline: as §1

Binder	SPOT peptide array binding signal intensity
B2	7.5
B3	5.5
B4	3.25

biological target: CaAbp1-D1; assay: as above
Outline: as §1

Binder	SPOT peptide array binding signal intensity
B2	407
B3	736
B4	102

biological target: CaAbp1-D2; assay: as above
Outline: as §1

Binder	SPOT peptide array binding signal intensity
B2	32.5
B3	682
B4	128

biological target: CaBbc1; assay: as above
Outline: as §1

Binder	SPOT peptide array binding signal intensity
B2	15.2
B3	53.2
B4	1300

biological target: CaBem1-D1; assay: as above
Outline: as §1

Binder	SPOT peptide array binding signal intensity
B2	0.5
B3	≤ 0
B4	1620

biological target: CaBzz1-D1; assay: as above
Outline: as §1

Binder	SPOT peptide array binding signal intensity
B2	160
B3	35
B4	1550

biological target: CaBzz1-D2; assay: as above
Outline: as §1

Binder	SPOT peptide array binding signal intensity
B2	48.5
B3	22
B4	1510

biological target: CaCyk3; assay: as above
Outline: as §1

Binder	SPOT peptide array binding signal intensity
B2	≤ 0
B3	5
B4	190

biological target: CaFus1; assay: as above
Outline: as §1

Binder	SPOT peptide array binding signal intensity
B2	968
B3	727
B4	30

biological target: CaHof1; assay: as above
Outline: as §1

Binder	SPOT peptide array binding signal intensity
B2	≤ 0
B3	≤ 0
B4	≤ 0

biological target: CaHse1; assay: as above
Outline: as §1

Binder	SPOT peptide array binding signal intensity
B2	9
B3	42.8
B4	1.25

biological target: CaLsb1; assay: as above
Outline: as §1

Binder	SPOT peptide array binding signal intensity
B2	2
B3	0.5
B4	1.25

biological target: CaLsb4; assay: as above
Outline: as §1

Binder	SPOT peptide array binding signal intensity
B2	16
B3	59.5
B4	53.5

biological target: CaMyo5; assay: as above
Outline: as §1

Binder	SPOT peptide array binding signal intensity
B2	4.5
B3	0.25
B4	156

biological target: CaNbp2; assay: as above
Outline: as §1

Binder	SPOT peptide array binding signal intensity
B2	325
B4	4920

biological target: CaRvs167; assay: as above
Outline: as §1

Binder	SPOT peptide array binding signal intensity
B2	105
B4	17

biological target: CaRvs167-3; assay: as above
Outline: as §1

Binder	SPOT peptide array binding signal intensity
B2	752
B4	2

biological target: CaSho1; assay: as above
Outline: as §1

Binder	SPOT peptide array binding signal intensity
B2	700
B4	≤ 0

biological target: CaSla1-D1-D2; assay: as above
Outline: as §1

Binder	SPOT peptide array binding signal intensity
B2	2
B4	2030

biological target: CaSla1-D3; assay: as above
Outline: as §1

Binder	SPOT peptide array binding signal intensity
B2	26
B4	46.5

biological target: ScAbp1; assay: as above
Outline: as §1

Binder	SPOT peptide array binding signal intensity
B2	48
B4	65

biological target: ScBbc1; assay: as above
Outline: as §1

Binder	SPOT peptide array binding signal intensity
B2	0.25
B4	502

biological target: ScBem1-D1; assay: as above
Outline: as §1

Binder	SPOT peptide array binding signal intensity
B2	7
B4	≤ 0

biological target: ScBzz1-D1; assay: as above
Outline: as §1

Binder	SPOT peptide array binding signal intensity
B2	32
B4	16

biological target: ScBzz1-D2; assay: as above
Outline: as §1

Binder	SPOT peptide array binding signal intensity
B2	207
B4	10

biological target: ScCyk3; assay: as above
Outline: as §1

Binder	SPOT peptide array binding signal intensity
B2	10.5
B4	≤ 0

biological target: ScFus1; assay: as above
Outline: as §1

Binder	SPOT peptide array binding signal intensity
B2	527
B4	4

biological target: ScHof1; assay: as above
Outline: as §1

Binder	SPOT peptide array binding signal intensity
B2	1.25
B4	1

biological target: ScHse1; assay: as above
Outline: as §1

Binder	SPOT peptide array binding signal intensity
B2	1460
B4	40

biological target: ScLsb1; assay: as above
Outline: as §1

Binder	SPOT peptide array binding signal intensity
B2	5.75
B4	6

biological target: ScLsb2; assay: as above
Outline: as §1

Binder	SPOT peptide array binding signal intensity
B2	1
B4	55

biological target: ScLsb3; assay: as above
Outline: as §1

Binder	SPOT peptide array binding signal intensity
B2	1.53e-05
B4	197

biological target: ScLsb4; assay: as above
Outline: as §1

Binder	SPOT peptide array binding signal intensity
B2	3
B4	9

biological target: ScMyo3; assay: as above
Outline: as §1

Binder	SPOT peptide array binding signal intensity
B2	1
B4	3540

biological target: ScMyo5; assay: as above
Outline: as §1

Binder	SPOT peptide array binding signal intensity
B2	1
B4	1990

biological target: ScNbp2; assay: as above
Outline: as §1

Binder	SPOT peptide array binding signal intensity
B2	29
B4	5880

biological target: ScPex13; assay: as above
Outline: as §1

Binder	SPOT peptide array binding signal intensity
B2	4.5
B4	2620

biological target: ScRvs167; assay: as above
Outline: as §1

Binder	SPOT peptide array binding signal intensity
B2	21.8
B4	149

biological target: ScSho1; assay: as above
Outline: as §1

Binder	SPOT peptide array binding signal intensity
B2	696
B4	≤ 0

biological target: ScSla1-D1-D2; assay: as above
Outline: as §1

Binder	SPOT peptide array binding signal intensity
B2	42
B4	6020

biological target: ScSla1-D3; assay: as above
Outline: as §1

Binder	SPOT peptide array binding signal intensity
B2	7.75
B4	233

biological target: SpAbp1-D1; assay: as above
Outline: as §1

Binder	SPOT peptide array binding signal intensity
B2	30.5
B4	40

biological target: SpBbc1; assay: as above
Outline: as §1

Binder	SPOT peptide array binding signal intensity
B2	11.2
B4	65

biological target: SpBzz1-D1; assay: as above
Outline: as §1

Binder	SPOT peptide array binding signal intensity
B2	132
B4	404
